Assay in all cases: qHTS profiling for inhibitors of Plasmodium falciparum proliferation (AID 504749); also: nearly all actives have a fitted effect of over 60% in size
Common to all, as to conditions: P. falciparum in erythrocytes, SYBR Green DNA, 72 h; series mostly up to 28.7 µM
(In qHTS, concentration-response curves come from the screen itself.)

The subject of assay [1] is DIV17. Summed up: (§1)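 Infected RBCs, 0.3% parasitemia/2.5% Hct final; cpd 72 h, 37 C, 5% CO2; lysis buffer with saponin/triton/SYBR Green I, o/n RT dark; FI 485/535; norm. to artemisinin (0.29 uM) and DMSO.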
Assay [2] has as its system DIV30. A digest of the protocol:
as §1

In assay [3] the test system is Dd2. A digest of the protocol:
as §1

Assay [4] has as its system ECU. Summed up: as §1
For assay [5], the system named is FAB9. A digest of the protocol:
as §1

Assay [6] has as its system GB4. Summed up: as §1
Assay [7] has as its system HB3. Summed up: as §1
Assay [8] relates to ICS. Summed up:
as §1

The subject of assay [9] is JCK. A digest of the protocol: as §1
For assay [10], the system named is N140. Summed up: as §1
Assay [11] has as its system P93_24. A digest of the protocol:
as §1

Assay [12] concerns P94_40. Summed up: as §1
The subject of assay [13] is PAD. A digest of the protocol: as §1
The test system of assay [14] is PC15. A digest of the protocol: as §1
The test system of assay [15] is PC26. Summed up:
as §1

Assay [16] has as its system PC49. A digest of the protocol: as §1
Assay [17] has as its system SC27B. Summed up: as §1
The test system of assay [18] is TAB109. Summed up:
as §1

The subject of assay [19] is TAB113. Summed up:
as §1

The test system of assay [20] is TAB165. Summed up: as §1

Records with an inconclusive call do not appear. Unmarked numbers belong to inactive results. Activity calls are given as the source filed them. Calls follow the shape of the dose curve; as a rule, active = well fitted inhibition curve with a large enough effect; inconclusive = small, poorly fitted or top-dose-only effect; inactive = flat fitted curve, though single readings scatter.
Potency is read from the fitted curve at half-maximal effect.

In the case of `COc1c2c(cc3c1OCO3)CCN(C)C2`, the Potency result in assay [1], in assay [2], in assay [3], in assay [4], in assay [5] and in assay [6] was “inactive” throughout. Besides, the Potency entry in [7], in assay [8], in assay [9], in assay [10], in assay [11] and in [12] was “inactive” each time. The Potency result in [13], in [14], in assay [15], in assay [16], in assay [17] and in assay [18] was “inactive” throughout. The Potency result in assay [19] and in assay [20] was “inactive” throughout.
Take `CCOC(=O)CC(SP(=S)(OC)OC)C(=O)OCC` (stereo not drawn): the Potency result in assay [1], in [2], in assay [3], in assay [4], in assay [5] and in [6] was “inactive” throughout. The Potency entry in assay [7], in [8], in assay [9], in assay [10], in [11] and in assay [12] was “inactive” each time. In addition, the Potency result in assay [13], in assay [14], in [15], in assay [16], in assay [17] and in [18] was “inactive” each time. Further, the Potency result in [19] and in [20] was “inactive” in each case.
As to `NNc1ccccc1`, the Potency entry in [1], in [2], in assay [3], in assay [4], in assay [5] and in [6] was “inactive” in each case. Also, the Potency entry in assay [7], in assay [8], in assay [9], in [10], in assay [11] and in assay [12] was “inactive” in each case. For the same molecule, the Potency entry in assay [13], in [14], in assay [15], in assay [16], in assay [17] and in [18] was “inactive” each time. Moreover, the Potency result in assay [19] and in assay [20] was “inactive” throughout.
On to `NC(=O)CS(=O)C(c1ccccc1)c1ccccc1` (stereo not drawn), for which the Potency result in assay [1], in assay [2], in [3], in assay [4], in assay [5] and in assay [6] was “inactive” each time. The Potency result in assay [7], in [8], in assay [9], in [10], in assay [11] and in assay [12] was “inactive” throughout. Besides, the Potency entry in assay [13], in assay [14], in assay [15], in [16], in [17] and in assay [18] was “inactive” each time. Also, the Potency result in [19] and in assay [20] was “inactive” in each case.
`CC(C)=CC1C(C(=O)OCN2C(=O)C3=C(CCCC3)C2=O)C1(C)C` (stereo not drawn): the Potency result in [1], in assay [2], in [3], in assay [4], in assay [5] and in assay [6] was “inactive” in each case. Besides, the Potency result in assay [7], in assay [8], in assay [9], in [10], in assay [11] and in assay [12] was “inactive” throughout. Besides, the Potency entry in assay [13], in [14], in assay [15], in assay [16], in assay [17] and in assay [18] was “inactive” each time. Moreover, the Potency result in assay [19] and in assay [20] was “inactive” each time.
Consider `CCC1(c2ccccc2)C(=O)N(COC)C(=O)N(COC)C1=O`, for which the Potency entry in assay [1], in assay [2], in [3], in assay [4], in assay [5] and in assay [6] was “inactive” in each case. The Potency result in assay [7], in assay [8], in assay [9], in assay [10], in assay [11] and in [12] was “inactive” throughout. Also, the Potency result in assay [13], in assay [14], in assay [15], in assay [16], in assay [17] and in assay [19] was “inactive” each time. The Potency entry in [20] was “inactive”.
Take `CN1C(=O)NC(=O)C(C)(C2=CCCCC2)C1=O` (stereo not drawn): the Potency result in assay [1], in [2], in [3], in assay [4], in assay [5] and in assay [6] was “inactive” throughout. Further, the Potency entry in assay [7], in assay [8], in [9], in assay [10], in assay [11] and in assay [12] was “inactive” throughout. Further, the Potency entry in assay [13], in [14], in [15], in assay [16], in assay [17] and in assay [18] was “inactive” each time. Besides, the Potency result in [19] and in [20] was “inactive” in each case.
As for `Cc1nnc2n1-c1ccc(Cl)cc1C(c1ccccc1)=NC2`, the Potency entry in [1], in assay [3], in assay [4], in assay [5], in assay [6] and in assay [7] was “inactive” throughout. The Potency entry in assay [10], in [11], in assay [13], in [14], in assay [15] and in assay [16] was “inactive” each time. Moreover, the Potency entry in assay [17], in [19] and in assay [20] was “inactive” in each case. Further, in assay [8], the Potency is 8910 nM (active).
For the molecule `C[C@]12CCC(=O)C=C1CC[C@@H]1[C@@H]2CC[C@]2(C)C(=O)CC[C@@H]12`, the Potency result in assay [2], in assay [3], in assay [5], in assay [6], in assay [7] and in assay [8] was “inactive” each time. The Potency result in assay [9], in assay [10], in assay [11], in [12], in [14] and in assay [15] was “inactive” in each case. The Potency result in assay [16], in [17], in assay [18], in [19] and in assay [20] was “inactive” in each case.
Turning to `CCOP(=S)(OCC)Oc1ccc2c(C)c(Cl)c(=O)oc2c1`, the Potency result in [1], in assay [3], in assay [4], in [5], in assay [6] and in assay [7] was “inactive” in each case. Moreover, the Potency result in assay [9], in assay [13], in assay [14], in [15] and in assay [16] was “inactive” in each case. The Potency in assay [12] is 11200 nM (active); in assay [19] it was 7940 nM (active).
Regarding `COP(=S)(OC)Oc1ccc(SC)c(C)c1`, the Potency entry in assay [1], in assay [2], in [3], in assay [4], in assay [5] and in [6] was “inactive” each time. Further, the Potency result in [7], in assay [8], in assay [10], in assay [11], in assay [12] and in [13] was “inactive” throughout. Also, the Potency entry in assay [14], in [16], in [17], in assay [18], in assay [19] and in [20] was “inactive” in each case.
Turning to `COc1ccc2c(c1)C13CCCC[C@@H]1C(C2)N(C)CC3` (stereo partly drawn), the Potency is 3010 nM (active) in assay [1], 5620 nM (active) in [3] and 3550 nM (active) in assay [16]. Moreover, the Potency result in assay [5], in [7], in assay [9], in [10] and in assay [19] was “inactive” throughout.
Regarding `C[C@](O)(CS(=O)(=O)c1ccc(F)cc1)C(=O)Nc1ccc(C#N)c(C(F)(F)F)c1`, the Potency entry in assay [2], in assay [3], in assay [5], in [6], in assay [7] and in assay [8] was “inactive” throughout. Besides, the Potency result in assay [9], in assay [10], in [11], in assay [12], in [13] and in assay [14] was “inactive” throughout. Further, the Potency entry in assay [15], in assay [16], in assay [17], in assay [19] and in [20] was “inactive” throughout.
As for `O=C(N/N=C/c1ccc([N+](=O)[O-])o1)c1cc([N+](=O)[O-])cc([N+](=O)[O-])c1O`, the Potency in assay [7] is 1580 nM (active); in assay [10], 708 nM (active); in [11], 100 nM (active); in assay [12], 79.4 nM (active); in [13], 7.1 nM (active); in assay [17], 141 nM (active). Also, the Potency was 14.1 nM (active) in [18] and 282 nM (active) in [19]. Also, the Potency entry in [14] is “inactive”.
Consider `COC(=O)C(c1ccccc1)C1CCCCN1` (stereo not drawn), for which the Potency result in assay [2], in assay [4], in [5], in assay [7], in [8] and in assay [9] was “inactive” each time. The Potency result in [10], in [11], in [12], in assay [13], in assay [14] and in [15] was “inactive” throughout. For the same molecule, the Potency entry in [17], in assay [18], in assay [19] and in assay [20] was “inactive” in each case.
